Where a chain is given by its changes, count along the chain named.
Columns and labels:
Assay in all cases: HT-SELEX; high values mean tight binding
Conditions in all cases: protein: recombinant; vector His6-GST; dsDNA, one strand shown
SALL4 ZFC4 WT (HT-SELEX) = target: T1, SALL4 ZFC4 WT (HT-SELEX) (Mus musculus, UniProt Q8BX22 870-940)
T1 sequence: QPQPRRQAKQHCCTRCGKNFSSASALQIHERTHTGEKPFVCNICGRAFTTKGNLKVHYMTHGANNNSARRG
Summary of the method: (§1)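 In triplicate selections of up to 6 cycles, purified recombinant mouse SALL4 zinc finger cluster 4 (residues 870–940, 1 µg) was incubated 10 min at room temperature with library DNA (1.5 µg, then 200 ng) in 100 µl of 10 mM Tris–HCl pH 7.5, 50 mM NaCl, poly(dI-dC) and DTT, and complexes were captured on Ni2+ beads, washed and PCR-amplified. Sequencing was done on MiSeq with scanning for 6-mers. The binding signal is each canonical k-mer's read fraction, reported as fold change against the initial random library.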

[1] = target: T2, SALL4 ZFC4 R900W (HT-SELEX) (Mus musculus, UniProt Q8BX22 870-940, R900W)
T2 sequence: T1 sequence with R31W
Summary of the method: as §1

[2] = target: T3, SALL4 ZFC4 G921D (HT-SELEX) (Mus musculus, UniProt Q8BX22 870-940, G921D)
T3 sequence: T1 sequence with G52D
Summary of the method: as §1

| Sequence | binding signal (SALL4 ZFC4 WT (HT-SELEX)) | binding signal [1] | binding signal [2] |
| --- | --- | --- | --- |
| ATTGCA | 1.16 ± 0.0389 fold-change vs cycle 0 | 1.12 ± 0.0435 fold-change vs cycle 0 | 1.18 ± 0.0324 fold-change vs cycle 0 |
| ATAGTC | 1.25 ± 0.0415 fold-change vs cycle 0 | 1.31 ± 0.0594 fold-change vs cycle 0 | 1.33 ± 0.0589 fold-change vs cycle 0 |
| GATACA | 1.33 ± 0.0706 fold-change vs cycle 0 | 1.39 ± 0.0615 fold-change vs cycle 0 | 1.37 ± 0.0715 fold-change vs cycle 0 |
| AGTTAG | 1.428 ± 0.0117 fold-change vs cycle 0 | 1.56 ± 0.0647 fold-change vs cycle 0 | 1.46 ± 0.0871 fold-change vs cycle 0 |
| AACCGA | 0.657 ± 0.0177 fold-change vs cycle 0 | 0.7295 ± 0.00455 fold-change vs cycle 0 | 0.812 ± 0.0455 fold-change vs cycle 0 |
| AACAAT | 2.06 ± 0.132 fold-change vs cycle 0 | 1.95 ± 0.114 fold-change vs cycle 0 | 1.79 ± 0.145 fold-change vs cycle 0 |
| TAATCA | 2.37 ± 0.116 fold-change vs cycle 0 | 2.13 ± 0.0839 fold-change vs cycle 0 | 1.88 ± 0.168 fold-change vs cycle 0 |
| CTATTA | 2.26 ± 0.136 fold-change vs cycle 0 | 2.05 ± 0.132 fold-change vs cycle 0 | 1.81 ± 0.165 fold-change vs cycle 0 |
| GCTTCA | 0.635 ± 0.0338 fold-change vs cycle 0 | 0.769 ± 0.0139 fold-change vs cycle 0 | 0.8419 ± 0.0056 fold-change vs cycle 0 |
| GGAGCA | 0.352 ± 0.0189 fold-change vs cycle 0 | 0.423 ± 0.00792 fold-change vs cycle 0 | 0.543 ± 0.05 fold-change vs cycle 0 |
| ACAGAT | 1.32 ± 0.0342 fold-change vs cycle 0 | 1.4 ± 0.028 fold-change vs cycle 0 | 1.37 ± 0.0364 fold-change vs cycle 0 |
| ACCAGC | 0.312 ± 0.0135 fold-change vs cycle 0 | 0.369 ± 0.00921 fold-change vs cycle 0 | 0.497 ± 0.0437 fold-change vs cycle 0 |
| CATGCC | 0.31 ± 0.0224 fold-change vs cycle 0 | 0.354 ± 0.0129 fold-change vs cycle 0 | 0.48 ± 0.0491 fold-change vs cycle 0 |
| TTGCAA | 1.13 ± 0.0202 fold-change vs cycle 0 | 1.09 ± 0.0477 fold-change vs cycle 0 | 1.146 ± 0.00914 fold-change vs cycle 0 |
| AACTAC | 1.27 ± 0.0931 fold-change vs cycle 0 | 1.37 ± 0.099 fold-change vs cycle 0 | 1.32 ± 0.108 fold-change vs cycle 0 |
| CCACAC | 0.35 ± 0.0241 fold-change vs cycle 0 | 0.414 ± 0.0369 fold-change vs cycle 0 | 0.516 ± 0.0626 fold-change vs cycle 0 |
| CGTAGC | 0.305 ± 0.0314 fold-change vs cycle 0 | 0.356 ± 0.00868 fold-change vs cycle 0 | 0.479 ± 0.0718 fold-change vs cycle 0 |
| ATAAGA | 2.45 ± 0.123 fold-change vs cycle 0 | 2.3 ± 0.143 fold-change vs cycle 0 | 1.92 ± 0.245 fold-change vs cycle 0 |
| CCTTGA | 0.879 ± 0.0172 fold-change vs cycle 0 | 1.041 ± 0.00922 fold-change vs cycle 0 | 1.05 ± 0.0247 fold-change vs cycle 0 |
| GAGAGC | 0.363 ± 0.00861 fold-change vs cycle 0 | 0.422 ± 0.0138 fold-change vs cycle 0 | 0.588 ± 0.0466 fold-change vs cycle 0 |

| Sequence | binding signal (SALL4 ZFC4 WT (HT-SELEX)) | binding signal [1] | binding signal [2] |
| --- | --- | --- | --- |
| CTAATA | 2.24 ± 0.127 fold-change vs cycle 0 | 2.01 ± 0.099 fold-change vs cycle 0 | 1.81 ± 0.144 fold-change vs cycle 0 |
| AGACCA | 0.701 ± 0.0172 fold-change vs cycle 0 | 0.823 ± 0.0201 fold-change vs cycle 0 | 0.91 ± 0.0215 fold-change vs cycle 0 |
| AGGGAC | 0.483 ± 0.0313 fold-change vs cycle 0 | 0.559 ± 0.0327 fold-change vs cycle 0 | 0.674 ± 0.0751 fold-change vs cycle 0 |
| GGTCAA | 0.661 ± 0.0198 fold-change vs cycle 0 | 0.78 ± 0.0273 fold-change vs cycle 0 | 0.867 ± 0.0299 fold-change vs cycle 0 |
| GTTCCA | 0.74 ± 0.03 fold-change vs cycle 0 | 0.862 ± 0.0102 fold-change vs cycle 0 | 0.915 ± 0.0401 fold-change vs cycle 0 |
| GTGCAA | 0.539 ± 0.0349 fold-change vs cycle 0 | 0.616 ± 0.0276 fold-change vs cycle 0 | 0.721 ± 0.0304 fold-change vs cycle 0 |
| GGGGGA | 0.31 ± 0.0219 fold-change vs cycle 0 | 0.349 ± 0.0327 fold-change vs cycle 0 | 0.439 ± 0.0654 fold-change vs cycle 0 |
| AAAGGG | 0.754 ± 0.0569 fold-change vs cycle 0 | 0.891 ± 0.0422 fold-change vs cycle 0 | 0.879 ± 0.0118 fold-change vs cycle 0 |
| CTCCAG | 0.482 ± 0.0297 fold-change vs cycle 0 | 0.584 ± 0.0424 fold-change vs cycle 0 | 0.667 ± 0.0339 fold-change vs cycle 0 |
| ATTACG | 1.22 ± 0.102 fold-change vs cycle 0 | 1.27 ± 0.0629 fold-change vs cycle 0 | 1.23 ± 0.0609 fold-change vs cycle 0 |
| GCTGAC | 0.325 ± 0.00641 fold-change vs cycle 0 | 0.408 ± 0.0215 fold-change vs cycle 0 | 0.526 ± 0.0825 fold-change vs cycle 0 |
| AAGAAT | 2.15 ± 0.0737 fold-change vs cycle 0 | 2.2 ± 0.103 fold-change vs cycle 0 | 1.91 ± 0.167 fold-change vs cycle 0 |
| CCTTCC | 0.487 ± 0.0167 fold-change vs cycle 0 | 0.593 ± 0.0214 fold-change vs cycle 0 | 0.661 ± 0.0352 fold-change vs cycle 0 |
| AAGACT | 1.29 ± 0.0445 fold-change vs cycle 0 | 1.49 ± 0.0431 fold-change vs cycle 0 | 1.4 ± 0.0897 fold-change vs cycle 0 |
| AACTTG | 1.21 ± 0.0551 fold-change vs cycle 0 | 1.34 ± 0.0813 fold-change vs cycle 0 | 1.29 ± 0.0625 fold-change vs cycle 0 |
| AAGGAA | 1.46 ± 0.0939 fold-change vs cycle 0 | 1.66 ± 0.0995 fold-change vs cycle 0 | 1.49 ± 0.137 fold-change vs cycle 0 |
| AACAAA | 1.75 ± 0.107 fold-change vs cycle 0 | 1.8 ± 0.139 fold-change vs cycle 0 | 1.64 ± 0.143 fold-change vs cycle 0 |
| AGATTA | 2.21 ± 0.147 fold-change vs cycle 0 | 2.14 ± 0.14 fold-change vs cycle 0 | 1.86 ± 0.198 fold-change vs cycle 0 |
| AGCCAT | 0.592 ± 0.0288 fold-change vs cycle 0 | 0.664 ± 0.00758 fold-change vs cycle 0 | 0.778 ± 0.0611 fold-change vs cycle 0 |
| CTTTAA | 1.84 ± 0.0654 fold-change vs cycle 0 | 1.95 ± 0.0889 fold-change vs cycle 0 | 1.69 ± 0.149 fold-change vs cycle 0 |

| Sequence | binding signal (SALL4 ZFC4 WT (HT-SELEX)) | binding signal [1] | binding signal [2] |
| --- | --- | --- | --- |
| CTAGAA | 1.25 ± 0.0695 fold-change vs cycle 0 | 1.37 ± 0.0276 fold-change vs cycle 0 | 1.3 ± 0.11 fold-change vs cycle 0 |
| ACGACA | 0.543 ± 0.0412 fold-change vs cycle 0 | 0.639 ± 0.0243 fold-change vs cycle 0 | 0.747 ± 0.0208 fold-change vs cycle 0 |
| GGAAAC | 0.775 ± 0.0365 fold-change vs cycle 0 | 0.874 ± 0.0459 fold-change vs cycle 0 | 0.9097 ± 0.00842 fold-change vs cycle 0 |
| CGTACG | 0.303 ± 0.0125 fold-change vs cycle 0 | 0.389 ± 0.029 fold-change vs cycle 0 | 0.481 ± 0.0656 fold-change vs cycle 0 |
| TGAGAA | 1.37 ± 0.0413 fold-change vs cycle 0 | 1.49 ± 0.0497 fold-change vs cycle 0 | 1.38 ± 0.0987 fold-change vs cycle 0 |
| ATGCAC | 0.606 ± 0.0179 fold-change vs cycle 0 | 0.667 ± 0.022 fold-change vs cycle 0 | 0.775 ± 0.052 fold-change vs cycle 0 |
| ACAAAT | 1.82 ± 0.0876 fold-change vs cycle 0 | 1.76 ± 0.0787 fold-change vs cycle 0 | 1.61 ± 0.106 fold-change vs cycle 0 |
| CATTAG | 1.317 ± 0.00537 fold-change vs cycle 0 | 1.45 ± 0.0172 fold-change vs cycle 0 | 1.39 ± 0.0502 fold-change vs cycle 0 |
| CCTCAA | 0.759 ± 0.0289 fold-change vs cycle 0 | 0.864 ± 0.0329 fold-change vs cycle 0 | 0.951 ± 0.0279 fold-change vs cycle 0 |
| ATTCAA | 1.94 ± 0.125 fold-change vs cycle 0 | 1.97 ± 0.115 fold-change vs cycle 0 | 1.79 ± 0.158 fold-change vs cycle 0 |
| TAAAAA | 3.23 ± 0.33 fold-change vs cycle 0 | 2.2 ± 0.213 fold-change vs cycle 0 | 1.92 ± 0.229 fold-change vs cycle 0 |
| ACTCTA | 1.37 ± 0.0421 fold-change vs cycle 0 | 1.48 ± 0.0703 fold-change vs cycle 0 | 1.43 ± 0.113 fold-change vs cycle 0 |
| AATATT | 5.49 ± 0.414 fold-change vs cycle 0 | 2.54 ± 0.119 fold-change vs cycle 0 | 2.19 ± 0.255 fold-change vs cycle 0 |
| CGATCC | 0.359 ± 0.0529 fold-change vs cycle 0 | 0.43 ± 0.0262 fold-change vs cycle 0 | 0.584 ± 0.0363 fold-change vs cycle 0 |
| AATATC | 2.49 ± 0.203 fold-change vs cycle 0 | 1.88 ± 0.0733 fold-change vs cycle 0 | 1.75 ± 0.14 fold-change vs cycle 0 |
| GAGCAA | 0.613 ± 0.0271 fold-change vs cycle 0 | 0.69 ± 0.0379 fold-change vs cycle 0 | 0.797 ± 0.00723 fold-change vs cycle 0 |
| ACAAGC | 0.616 ± 0.0453 fold-change vs cycle 0 | 0.707 ± 0.0111 fold-change vs cycle 0 | 0.798 ± 0.0212 fold-change vs cycle 0 |
| TATTGA | 2.22 ± 0.167 fold-change vs cycle 0 | 2 ± 0.134 fold-change vs cycle 0 | 1.83 ± 0.179 fold-change vs cycle 0 |
| GGAAAA | 1.11 ± 0.0508 fold-change vs cycle 0 | 1.13 ± 0.0572 fold-change vs cycle 0 | 1.12 ± 0.0269 fold-change vs cycle 0 |
| GGTACA | 0.743 ± 0.0263 fold-change vs cycle 0 | 0.823 ± 0.0156 fold-change vs cycle 0 | 0.894 ± 0.0191 fold-change vs cycle 0 |
